Test results: PubChem BioAssay (NCATS)
Calls of active or inactive are those of the source. No rule for the calls is given here.

system: HIV-1 nucleocapsid protein NCp7 (binding to TG oligonucleotide); assay: HIV Nucleocapsid (AID 346); settings: HIV-1 NC / fluorescein-TGTGTGTG probe, fluorescence polarization;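 also: potency is for inhibitors that block NC binding and lower polarization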
Summary of the method: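 Inhibition of nucleocapsid binding to single-stranded 5'-TGTGTGTG probe (10 nM) was measured by fluorescence polarization after 1 hr at room temperature with 100 nM protein under high-salt, zinc-containing, reducing conditions.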
Potency is read from the fitted curve at half-maximal effect.

SMILES | Potency
O=C(Oc1ccccc1)N1CCC[C@@]2(CCN(c3ccncc3)C2)C1 | > 20 µM (inactive)
COCC(=O)N1CCC2(CC1)CN(Cc1ccccc1OC)C2 | > 20 µM (inactive)
Cc1ccccc1-c1cc(Nc2ccc(F)cc2)ncn1 | > 20 µM (inactive)
Cc1cccc(CNc2ccnc(-c3ccccc3Cl)n2)c1 | > 20 µM (inactive)
CCNc1ncc2nc(-c3ccc(Cl)cc3)c(=O)n(C[C@H]3CCCO3)c2n1 | > 4 µM (inactive)
COc1cccc(Cn2c(=O)c(-c3cc(F)cc(F)c3)nc3cnc(N(C)C)nc32)c1 | > 4 µM (inactive)
Cc1nc2cnc(N3CCN(C)CC3)nc2n(CCc2ccccc2)c1=O | > 20 µM (inactive)
COc1ccccc1CNc1cc(-c2cccc(NS(C)(=O)=O)c2)ncn1 | > 20 µM (inactive)
COCCn1c(=O)c(C)nc2cnc(N(C)C)nc21 | > 20 µM (inactive)
O=C(c1ccco1)N1CCC[C@@]2(CCN(Cc3ccccc3)C2)C1 | > 20 µM (inactive)
O=c1c(-c2cc(F)cc(F)c2)nc2cnc(N3CCNCC3)nc2n1C1CC1 | > 20 µM (inactive)
COc1cccc(-c2nc(NC3CC3)c3ccccc3n2)c1 | > 20 µM (inactive)
COc1ccccc1CNc1cc(-c2ccc(C(=O)N(C)C)cc2)ncn1 | > 20 µM (inactive)
COc1cccc(Cn2c(=O)c(CCc3ccccc3)nc3cnc(N4CCNCC4)nc32)c1 | > 20 µM (inactive)
FC(F)(F)c1ccccc1-c1cncnc1Nc1ccccc1 | > 20 µM (inactive)
Cc1cnc(CNc2nc(-c3ccoc3)nc3ccccc23)cn1 | > 20 µM (inactive)
COCCn1c(=O)cnc2cnc(Oc3ccccc3)nc21 | > 20 µM (inactive)
COc1ccccc1-c1nc(Nc2ccncc2)c2ccccc2n1 | > 20 µM (inactive)
COc1ccccc1-c1nccc(NCc2cccs2)n1 | > 20 µM (inactive)
COCC(=O)N1CCC2(CC1)CN(Cc1ccc(C#N)cc1)C2 | > 20 µM (inactive)
COCCn1c(=O)c(-c2cccs2)nc2cnc(N3CCOCC3)nc21 | > 20 µM (inactive)
CN(C)c1ncc2nc(-c3cc(F)cc(F)c3)c(=O)n(CCc3ccccc3)c2n1 | > 20 µM (inactive)
CN1CCN(c2ncc3nc(-c4ccccc4)c(=O)n(C4CC4)c3n2)CC1 | > 20 µM (inactive)
O=C(c1cccc(F)c1)N1CCC[C@@]2(CCN(c3ccccc3)C2)C1 | > 20 µM (inactive)
